# This is a sample that favours compounds with a hit; in the whole collection about 6.8% have one here.
# KB-V1 MDR tox: KB-V1 MDR subline cytotoxicity | KB-V1 MDR cells viability, CellTiter-Glo, 72 h | Potency, µM (doses to about 46.1 µM), hits mostly cytotoxic | 400,000 compounds, 3.4% hits | AID 1347076; also: % is scaled to controls: 0 for no effect and ±100 for the full control effect; nearly all actives have a fitted effect of over 60% in size
#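 Readout: CellTiter-Glo luminescence, 10 min after addition. Cells: KB-V1 MDR subline, 72 h at 37 degrees C with compound. Analysis: corrected, normalized data fitted to concentration-effect curves.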
# KB-3-1 tox: KB-3-1 parental cell cytotoxicity; 400,000 compounds, 1.4% hits; KB-3-1 viability, CellTiter-Glo ATP luminescence, 72 h; Potency, µM (series often up to 46.1 µM), usual class: cytotoxic; also: % is scaled to controls: 0 for no effect and ±100 for the full control effect; nearly all actives have a fitted effect of over 60% in size
#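 Parental KB-3-1 viability, qHTS format: 72 h compound exposure, 37 °C; CellTiter-Glo; media-only wells and DMSO plates as controls; concentration-effect fits on corrected data.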
# TSG101-PTAP inh: blocks PTAP/TSG101 interaction to inhibit HIV-1 budding; Q99816; Fluorescence polarization, FITC-PTAP peptide / Tsg101 binding; Potency, µM (highest dose often 115 µM), without a hit: at the top dose activity change, negative = inhibition, usual class: inhibitors; 340,000 tested, under 10 active; active = well fitted inhibition curve with a large enough effect in the main read-out, with a control signal flat, not every such curve was filed as active; inconclusive = small, poorly fitted or top-dose-only effect, or effect the other way, or a change in a side signal; inactive = no such curve, though single readings can be large or run the other way; also: % of control where 0% means no effect
# Target sequence (Q99816 whole entry, looked up): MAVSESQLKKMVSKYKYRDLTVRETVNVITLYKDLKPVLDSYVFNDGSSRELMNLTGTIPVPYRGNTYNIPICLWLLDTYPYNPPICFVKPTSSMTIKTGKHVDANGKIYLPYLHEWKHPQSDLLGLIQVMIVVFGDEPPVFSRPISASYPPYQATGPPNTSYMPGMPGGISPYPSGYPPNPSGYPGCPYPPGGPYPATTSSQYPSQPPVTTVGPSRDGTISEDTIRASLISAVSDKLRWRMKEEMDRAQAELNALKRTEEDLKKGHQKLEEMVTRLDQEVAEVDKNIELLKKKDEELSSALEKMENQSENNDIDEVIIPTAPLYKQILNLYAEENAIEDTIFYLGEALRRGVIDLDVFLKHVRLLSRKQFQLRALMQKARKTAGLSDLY
#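 Fluorescence polarization binding of Tsg101 binding domain (10 uM final) to FITC-labeled PTAP peptide (50 nM final) in HEPES pH 7.5 buffer with NaCl, Tween 20, EDTA, TCEP. Compounds added before peptide; binding 20 min at RT.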
# SW480 rerep: DNA re-replication induction in SW480 cells; SW480 DNA re-replication, Hoechst DNA content imaging, 48 h; Potency, µM (highest dose often 46.1 µM), for the others: at the top dose re-replication activation, actives largely listed as activators; 340,000 compounds, 1.8% hits; AID 624297; also: % of control where 0% means no effect; nearly all actives have a fitted effect of over 55% in size
#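 Compounds, transferred as 23 nL by pin tool, were incubated with cells for 48 hr; DNA content per nucleus was then quantified by Hoechst staining and fluorescence plate imaging.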
# PINK1 expr mod: PINK1 expression modulation; PINK1 immunofluorescence, high-content cytometry, 24 h; AID 624263; 410,000 compounds, 0.2% hits; Potency, µM (highest dose often 76.6 µM), for the others: at the top dose activation (PINK1 increase), actives largely listed as activators; active = well fitted activation curve with a large enough effect; inconclusive = small, poorly fitted or top-dose-only effect; cell line not stated here; also: % of control where 0% means no effect; nearly all actives have a fitted effect of over 65% in size
#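 Stable cell line treated 24 h with compounds at 5 concentrations (CCCP controls), then fixed and immunostained for PINK1 plus nuclear and cell stains; PINK1 immunofluorescence quantified by laser-scanning microplate cytometry.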
# MCF10A rerep: inducers of DNA re-replication in MCF 10A breast cells. 350,000 compounds, 2.9% hits. Potency, µM (series often up to 46.1 µM), without a hit: at the top dose activity, positive = re-replication, usual class: activators. MCF 10A DNA re-replication, Hoechst nuclear intensity, 48 h; also: % of control where 0% means no effect; nearly all actives have a fitted effect of over 50% in size
# An asterisk follows results filed as active; i = inactive; ? = inconclusive; . = not tested or not shown; [ ] = remark or other dose. Unless noted, calls follow the shape of the dose curve; as a rule, active = well fitted curve in the direction sought with a large enough effect; inconclusive = small, poorly fitted or top-dose-only effect, or another doubt; inactive = no such curve, though single readings can be large; an effect the other way counts as inactive or inconclusive. Potency is read from the fitted curve at half-maximal effect.
SMILES,KB-V1 MDR tox,KB-3-1 tox,TSG101-PTAP inh,SW480 rerep,PINK1 expr mod,MCF10A rerep
CCc1nc2ccc(C(=O)NCCOc3ccc(OC)cc3)cn2c1N(CC)Cc1cccc(Br)c1,?,?,.,.,0%,.
Cc1ccc2c(CC(=O)OCC(=O)N(CC(C)C)c3c(N)n(Cc4ccccc4)c(=O)[nH]c3=O)coc2c1,i,i,4%,6.5µM*,?,?
COc1cc(CC(=O)NCc2ccc3c(c2)OCO3)cc(OC)c1OC,i,?,-4%,-6%[9.22 µM],-2%,-10%
CCN(CC)c1ccc(NS(=O)(=O)c2ccc3c(c2)CCCN3C(C)=O)c(C)c1,i,i,.,.,0%,.
CN(C)CC(CCC(CN(C)C)C(O)(c1ccccc1)c1ccccc1)C(O)(c1ccccc1)c1ccccc1 (stereo not drawn),?,?,-6%,?,-3%,21µM*
Cc1cc(C)c(S(=O)(=O)Nc2cccc3nsnc23)c(C)c1,15µM*,18µM*,0%,1%,3%,?
Cc1nc(N2CCN(Cc3ccccc3)CC2)nc2c1C(=O)CC(c1ccco1)C2 (stereo not drawn),8.2µM*,?,-7%,12%,?,?
CCCCNS(=O)(=O)c1ccc(NC(=O)c2c(-c3ccccc3Cl)noc2C)cc1,21µM*,i,.,11%,5%[38.3 µM],?
Cc1nc2ccccc2n1CCc1ccccc1,i,i,-1%,-3%,1%,15%
O=C(/C=C/c1ccc2c(c1)OCO2)Nc1cccnc1,i,8.2µM*,-6%,2%,0%,?
CCOCCCNC(=O)C(c1ccc(C)cc1)N(Cc1ccc2c(c1)OCO2)C(=O)c1ccc(NC(C)=O)cc1 (stereo not drawn),i,i,.,.,1%,.
O=C(c1cccc(F)c1)N1CCC2(CCN(Cc3ccncc3)CC2)CC1,.,.,.,.,1%,.
Cc1ccc(S(=O)(=O)CC2CSc3nc(N)cc(=O)n32)cc1 (stereo not drawn),i,i,-7%,-9%,-1%,0%
O=C(c1c[nH]c2ccccc12)C(O)C(c1ccccc1)N1CCOCC1 (stereo not drawn),i,i,2%,2%,1%,2%
Cc1ccc(OCCSc2nc3ccccc3n2CC(=O)N2CCOCC2)c(C)c1,i,i,.,.,-1%,.
CCNC(=O)NC(=O)CSc1ccc(S(=O)(=O)N(C)C2CCCCC2)cn1,21µM*,i,-4%,-3%,4%,7%
COC(=O)C1=C(C)NC(=O)NC1c1cn(-c2ccccc2)nc1-c1cccs1 (stereo not drawn),i,i,-1%,-1%,1%,2%
Cc1sc2ncnc(N3CCN(Cc4ccccc4)CC3)c2c1-c1ccc(F)cc1,15µM*,?,-1%,-1%,4%,0%
COc1ccccc1C1c2ccc3ccccc3c2Oc2ncn(CCN(C)C)c(=N)c21 (stereo not drawn),?,?,-6%,?,-4%,9.2µM*
CCCCNC(=O)CC(C(=O)N1CCc2ccccc21)n1ccnc1 (stereo not drawn),i,i,-5%,-6%,24%[38.3 µM],-1%
CN1CCN(C(=O)c2ccc(Cl)c(S(=O)(=O)N3CCCCCC3)c2)CC1,?,i,-1%,-5%,0%,-9%
CCOCCn1c(N2CCCN(C)CC2)nc2ccccc21,.,.,.,-1%,.,4%
COCCNC(=S)NCCc1ccc(Cl)cc1Cl,i,i,0%,16µM*,6%,1%
CSc1ccccc1NC(=O)CSCc1ccc(Br)cc1,21µM*,i,1%,-5%,8%,10%
CCNC(=S)NNC(=O)c1csc2c1CCCC2,26µM*,i,-7%,-3%,-9%[38.3 µM],19%
SMILES,KB-V1 MDR tox,KB-3-1 tox,TSG101-PTAP inh,SW480 rerep,PINK1 expr mod,MCF10A rerep
Cc1ccc(CNC(=O)Cc2c(C(=O)O)c(C)cn2C)cc1,?,i,.,.,0%,.
CCOc1cc(NC(=S)NCC(C)C)c(OCC)cc1NC(=O)c1cccs1,i,i,-2%,1%,8%,?
O=C(Nc1ccc2ccccc2c1)c1cn(-c2ccccc2)nc1-c1cccs1,18µM*,i,-1%,4%,5%[38.3 µM],15%
CCOc1ccc(C2=Nn3c(nnc3-c3ccccc3OC)SC2)cc1,?,0.012µM*,-4%,0.26µM*,-2%,?
Cc1ccc(NC2=Nc3ccccc3N3C2=Nc2c(c(C)nn2-c2ccccc2)C3c2ccc(O)c(O)c2)cc1 (stereo not drawn),?,?,-11%,9.2µM*,?,?
CC(C)c1ccc2oc(-c3ccc(Cl)c(NC(=O)c4cccs4)c3)nc2c1,?,?,.,.,2%,.
O=C(Nc1ccc(Cl)cn1)C1CCN(c2ncnc3c2nc2n3CCCCC2)CC1,21µM*,?,-4%,?,4%,?
Cc1ccc(CNC(=O)C(C)n2nc(C)n3c(cc4sccc43)c2=O)cc1 (stereo not drawn),i,i,.,.,2%,.
CCc1ccc(NC(=O)c2sc(-n3nc(C)c(Cc4ccc(OC)cc4)c3C)nc2C)cc1,.,.,.,.,1%,.
COc1ccc(NS(=O)(=O)c2ccc(OC)c(OC)c2)cc1OC,21µM*,i,-4%,-6%,1%,-1%
O=C(NCc1ccccc1Cl)C1CCN(c2cnccn2)CC1,i,i,-6%,-2%,1%,0.52µM*
Cc1cc(NC(=O)c2ccc([N+](=O)[O-])o2)ccc1NC(=O)c1ccco1,?,5.2µM*,-10%,2.3µM*,0%,?
CCOC(=O)c1sc(NC(=O)CSc2nc3c(cc2C#N)CCCCCC3)c(C#N)c1C,?,i,2%,2%,?,?
COc1cc(-c2ccc3c(=O)c4ccccc4n(C)c3c2)cc(OC)c1OC,?,?,-9%,13µM*,0%,?
COc1cc2nc(CN(C)Cc3nc4ccccc4c(=O)[nH]3)[nH]c(=O)c2cc1OC,i,i,-1%,16µM*,3%[38.3 µM],?
COc1ccc(NS(=O)(=O)c2ccc(NC(=O)C3CCCO3)cc2)cc1 (stereo not drawn),i,i,-4%,-3%[9.22 µM],0%,-7%
COc1ccccc1NC(=O)CSc1oc(-c2ccccc2)nc1S(=O)(=O)c1ccccc1,i,i,.,.,2%,.
COC(=O)C(Cc1cnc(Cl)s1)(C(=O)OC)c1ccc([N+](=O)[O-])cc1[N+](=O)[O-],?,?,-5%,1%[9.22 µM],-2%,-22%
COc1cccc(N2CC(O)=C(c3nc4ccccc4c(=O)[nH]3)C2=N)c1,?,4.6µM*,-4%,-6%,?,-1%

# From PubChem
